Sampled rows, rich in hits. Any-hit rate of the full collection: about 19%.
HT1080-NT tox: kills 2HG-producing HT-1080-NT fibrosarcoma cells; HT-1080-NT fibrosarcoma viability, CellTiter-Glo ATP luminescence, 48 h; Potency, µM (highest dose often 46.1 µM), inactives show at the top dose activity, negative = less viability, most hits filed as cytotoxic; actives 1.6% (n = 360,000); AID 686970;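 also: NT is the 2HG producing partner of a matched IDH1 knockdown line; 0% = DMSO-treated cells and -100% = media-only wells without cells; nearly all actives have a fitted effect of over 55% in size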
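750 cells/well, RPMI + 5% FBS; 2 h settle, compound pin-transfer, 48 h at 37 degrees C. CellTiter-Glo 10 min RT, luminescence. Normalized to DMSO and media-only wells.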
KB-V1 cytotox: KB-V1 MDR subline cytotoxicity; KB-V1 MDR cells viability, CellTiter-Glo, 72 h; Potency, µM (series often up to 46.1 µM), usual class: cytotoxic; actives 3.4% (n = 400,000); AID 1347076; also: nearly all actives have a fitted effect of over 60% in size
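KB-V1 cells (P-gp-expressing MDR subline of KB-3-1) in phenol-red-free DMEM with 10% FBS were exposed to library compounds over a concentration series for 72 h at 37 degrees C. Viability read by CellTiter-Glo luminescence; concentration-effect curves fitted after normalization.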
HT1080 IDH1KD tx: kills HT-1080 cells with IDH1 knockdown | HT-1080 IDH1 knockdown viability, ATP luminescence, 48 h | Potency, µM (highest dose often 46.1 µM), without a hit: at the highest dose activity, negative = toxicity, hits mostly cytotoxic | actives 2% (n = 360,000) | AID 686971;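 also: 0% = DMSO wells and -100% = cell-free medium wells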
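% activity derives from luminescence (CellTiter-Glo), normalised to DMSO and no-cell wells. HT-1080-IDH1KD cells, 750/well, had 48 h compound exposure at 37 °C.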
KB-3-1 tox: kills parental KB-3-1 adenocarcinoma cells; KB-3-1 viability, CellTiter-Glo ATP luminescence, 72 h; actives 1.4% (n = 400,000); Potency, µM (doses to about 46.1 µM), hits mostly cytotoxic; also: nearly all actives have a fitted effect of over 60% in size
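Multi-concentration cytotoxicity screen in KB-3-1 cells grown in DMEM lacking phenol red with 10% FBS. After 72 h at 37 °C with compound, ATP-dependent luminescence was recorded.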
DT40 TDP1 no CPT: qHTS for Inhibitors of human tyrosyl-DNA phosphodiesterase 1 (TDP1): qHTS in cells in absence of CPT. Potency, µM (series often up to 46.2 µM), for the others: at the top dose activity change, negative = growth inhibition, hits mostly inhibitors. actives 15% (n = 420,000). DT40 Tdp1-/- hTDP1 cells, no CPT, ATP luminescence, 48 h. AID 686978, 2013; also: nearly all actives have a fitted effect of over 55% in size
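Growth of hTDP1-complemented DT40 Tdp1-knockout cells is measured by ATP luminescence after at least 48 hr compound exposure at 37 °C, with DMSO substituting for the 20 nM CPT used in the parallel screen.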
TDP1 cell CPT: DT40-hTDP1 cell growth loss with CPT; actives 12% (n = 420,000); Potency, µM (top dose mostly 46.2 µM), inactives show top-dose activity change, negative = growth inhibition, actives largely listed as inhibitors; chicken DT40 Tdp1-/-;hTDP1 cells + 20 nM CPT, ATP luminescence, 48 h; AID 686979; also: nearly all actives have a fitted effect of over 55% in size
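Chicken DT40 Tdp1-/- cells stably complemented with human TDP1 were seeded at 400 cells/well in medium containing 20 nM camptothecin, exposed to pin-transferred compounds, and grown at 37 °C for at least 48 hr. Viability was read as ATP luminescence.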
The depositor's hits bear a star; [ ] = dose if it differs, or a comment. Calls follow the shape of the dose curve; as a rule, active = well fitted curve in the direction sought with a large enough effect; inconclusive = small, poorly fitted or top-dose-only effect, or another doubt; inactive = no such curve, though single readings can be large; an effect the other way counts as inactive or inconclusive. Unless noted, % is scaled to controls: 0 for no effect and ±100 for the full control effect; potency is read from the fitted curve at half-maximal effect.

Results for OC(c1ccc(Cl)c(F)c1)c1ncc(-c2ccc(F)cc2)[nH]1 (stereo unspecified) ?
HT1080-NT tox: inconclusive; KB-V1 cytotox: inactive; HT1080 IDH1KD tx: inconclusive; KB-3-1 tox: inactive; DT40 TDP1 no CPT: -19%; TDP1 cell CPT: inconclusive

Results for O=C(CN1C(=O)C2CCCCC2C1=O)Nc1nc(-c2ccccn2)cs1 (stereo unspecified) ?
HT1080-NT tox: inconclusive; KB-V1 cytotox: inconclusive; HT1080 IDH1KD tx: inconclusive; KB-3-1 tox: inconclusive; DT40 TDP1 no CPT: 10µM*; TDP1 cell CPT: 12µM*

What do the screens show for `O=S1(=O)N[C@@H](Cc2ccccc2)COc2ccc(Cl)cc21`?
HT1080-NT tox: 8%; KB-V1 cytotox: inactive; HT1080 IDH1KD tx: 9%; KB-3-1 tox: inactive; DT40 TDP1 no CPT: inconclusive; TDP1 cell CPT: inconclusive

Results for Cc1ccn2cc(-c3cccc(NC(=O)c4cccs4)c3)nc2c1 ?
HT1080-NT tox: -3%; KB-V1 cytotox: inconclusive; HT1080 IDH1KD tx: -7%; KB-3-1 tox: inactive; DT40 TDP1 no CPT: 21µM*; TDP1 cell CPT: inconclusive

What do the screens show for `CCNc1nc(C)c2cc(Br)c(=O)n(CC)c2n1`?
HT1080-NT tox: 2.9µM*; KB-V1 cytotox: 6.5µM*; HT1080 IDH1KD tx: 2.1µM*; KB-3-1 tox: inconclusive; DT40 TDP1 no CPT: 2.9µM*; TDP1 cell CPT: 3.7µM*

How did CCCC(=O)C1=C(c2ccc(C)cc2)N(C(=O)CCC)n2cnnc2S1 do in these assays?
DT40 TDP1 no CPT: 16µM*; TDP1 cell CPT: inconclusive

Results for O=[N+]([O-])c1cccc2c1ccc1ncccc12 ?
HT1080-NT tox: inconclusive; KB-V1 cytotox: inactive; HT1080 IDH1KD tx: inconclusive; KB-3-1 tox: inactive; DT40 TDP1 no CPT: -18%; TDP1 cell CPT: -2%

How did Cc1ccc(S(=O)(=O)Oc2ccccc2/C=N/NC(N)=S)cc1 do in these assays?
HT1080-NT tox: 4.5µM*; KB-V1 cytotox: inconclusive; HT1080 IDH1KD tx: inconclusive; KB-3-1 tox: 6.5µM*; DT40 TDP1 no CPT: 6.5µM*; TDP1 cell CPT: 4.1µM*

What do the screens show for `Cc1ccc2c(=O)cc(C(=O)Nc3c(C)n(C)n(-c4ccccc4)c3=O)oc2c1C`?
KB-V1 cytotox: inactive; KB-3-1 tox: inactive; DT40 TDP1 no CPT: -6%; TDP1 cell CPT: 2%

What do the screens show for `CCOC(=O)c1c(NC(=O)COc2ccc(Br)cc2)sc(C(C)=O)c1C`?
KB-V1 cytotox: inactive; KB-3-1 tox: inactive; DT40 TDP1 no CPT: 9.2µM*; TDP1 cell CPT: inconclusive

Results for CCc1ccccc1N(C)S(=O)(=O)c1cc(-c2cc(C)no2)ccc1OC ?
HT1080-NT tox: inconclusive; KB-V1 cytotox: inactive; HT1080 IDH1KD tx: inconclusive; KB-3-1 tox: inconclusive; DT40 TDP1 no CPT: inconclusive; TDP1 cell CPT: 13µM*

Results for CCCCc1cc(O)c(CCCC)c(O)c1 ?
HT1080-NT tox: inconclusive; KB-V1 cytotox: inconclusive; HT1080 IDH1KD tx: inconclusive; KB-3-1 tox: inconclusive; DT40 TDP1 no CPT: 13µM*; TDP1 cell CPT: 21µM*

How did Cc1nn2c(=O)cc(COC(=O)C(c3ccccc3)c3ccccc3)nc2s1 do in these assays?
KB-V1 cytotox: inactive; KB-3-1 tox: inactive; DT40 TDP1 no CPT: -12%; TDP1 cell CPT: inconclusive

Screening data: PubChem, National Center for Advancing Translational Sciences (NCATS)
